This note sets out measurements from PubChem BioAssay (Tox21).

Assay [1] can be described thus: Nuclear factor erythroid 2-related factor 2/antioxidant responsive element (Nrf2/ARE) small molecule agonists: qHTS cell viability counter screen in human keratinocytes (AID 1919968; active means well fitted curve in the direction sought with a large enough effect in the repeat runs; an effect the other way counts as inactive or inconclusive; further: nearly all actives have a fitted effect of over 55% in size; further: potency means the concentration at half of the fitted maximal effect). The gist of the method: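 KeratinoSens cells (HaCaT keratinocytes stably carrying an ARE-luciferase reporter) were seeded at 1,500 cells/well and rested 5 h at 37 C/5% CO2. They were then exposed to compounds in DMSO for 23 h. Viability was read by CellTiter-Fluor fluorescence after 1 h.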

The target of assay [2] is KiSS-1 receptor (Homo sapiens) (UniProt Q969F8). Description: Human kisspeptin (KISS1R) small molecule agonists, calcium flux assay in KISS1R-HEK293 cells (AID 1920064; active means well fitted curve in the direction sought with a large enough effect in the repeat runs; an effect the other way counts as inactive or inconclusive). In a few lines:
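HEK293 cells stably expressing human KISS1R were plated 18 h at 37 °C, loaded with calcium dye for 1 h at 37 °C, then given compound by pin tool. Fluorescence (Ex/Em 480/540) was read kinetically for 3 min.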

A short description of assay [3]: G protein-coupled receptor (GPCR) small molecule agonists, calcium flux assay: HEK293 wild type cell line counter screen (AID 1920065). In a few lines:
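Cells were plated and cultured 18 h at 37 C/5% CO2, then loaded with calcium dye for 1 h at 37 C. Compounds in DMSO were pin-transferred in agonist mode, and fluorescence (Ex/Em 480/540) was read kinetically for 3 min at 1 s intervals.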
For orientation: Calcium flux is commonly read through the fluorescence of an indicator in the cells.

A short description of assay [4]: p53 small molecule agonists, cell-based qHTS assay with human liver microsomes: qHTS cell viability counter screen (AID 1963579). Further: nearly all actives have a fitted effect of over 45% in size. Further: potency means the concentration at half of the fitted maximal effect. In a few lines: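 Metabolic activation used human liver microsomes and NADPH, both 0.5 mg/mL final, over 16 hours at 37 C on p53RE-bla cells (4,000/well). Cytotoxicity measured by CellTiter-Glo luminescence, 30 min at room temperature.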
(Quantitative high-throughput screening tests each substance at several concentrations.)

Assay [5] in a line: p53 small molecule agonists, cell-based qHTS assay with rat liver microsomes: qHTS cell viability counter screen (AID 1963580). Further: nearly all actives have a fitted effect of over 45% in size. Further: potency means the concentration at half of the fitted maximal effect. In a few lines: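 HCT-116 p53RE-bla, 4,000 cells/well, 5 h pre-incubation; cpd + rat liver microsomes 0.5 mg/mL + NADPH 0.5 mg/mL (final); 16 h, 37 C; CellTiter-Glo, 30 min RT; luminescence.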
The target of assay [6] is 5-hydroxytryptamine receptor 2A (Homo sapiens) (UniProt P28223). The experiment in a line: 5-hydroxytryptamine receptor 2A (HTR2A) small molecule agonists, cell-based qHTS assay (AID 1963587). Further: nearly all actives have a fitted effect of over 30% in size. Further: potency means the concentration at half of the fitted maximal effect. The gist of the method: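 Kinetic calcium-flux fluorescence (2 min, 1 sec intervals) after compound addition in agonist mode. HTR2A-CHO cells were cultured 18 h, then dye-loaded 1 h at 37 C.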

The target of assay [7] is Muscarinic acetylcholine receptor M1 (Homo sapiens) (UniProt P11229). Description: Cholinergic receptor muscarinic 1 (CHRM1) small molecule antagonists, cell-based qHTS assay (AID 1963588). Further: nearly all actives have a fitted effect of over 40% in size. Further: potency means the concentration at half of the fitted maximal effect. In a few lines: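 CHRM1-CHO calcium-flux assay, antagonist mode. Cells were seeded 18 h, dye-loaded 1 h at 37 C and given compound for 5 min at RT, then acetylcholine was added at 50nM. FDSS fluorescence was read 3 min; 15 concentrations, three runs.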

Assay [8] shares this target. The experiment in a line: Cholinergic receptor muscarinic 1 (CHRM1) small molecule agonists, cell-based qHTS assay (AID 1963589). Further: nearly all actives have a fitted effect of over 35% in size. In a few lines: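 CHO cells stably expressing human CHRM1, seeded 18 h at 37 C/5% CO2, dye-loaded 1 h at 37 C, then given compound in agonist mode; intracellular calcium fluorescence read kinetically at 1 s intervals. Fifteen concentrations, three independent runs.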

Assay [9] can be described thus: cAMP Responsive Elements (CRE) small molecule agonists, cell-based qHTS assay (AID 1963590). In a few lines:
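CRE-bla HEK 293T cells in DMEM with 10% dialyzed FBS, NEAA, pyruvate and 25 mM HEPES were plated 18 h at 37 C/5% CO2, then exposed to compounds in DMSO for 3 h before LiveBLAzer B/G FRET substrate addition.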

Assay [10] addresses Beta-2 adrenergic receptor (Homo sapiens) (UniProt P07550). The experiment in a line: Adrenergic beta2 receptor (ADRB2) small molecule antagonists, cell-based qHTS assay (AID 1963592). Further: series mostly up to about 92 µM; nearly all actives have a fitted effect of over 50% in size. The gist of the method: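 Cells (CHO, stable ADRB2 overexpression) incubated 18-20hr at 37C; compounds added from DMSO; agonist mix (1nM isoproterenol, 100uM IBMX, 25uM Ro-20-1724) added; 0.5hr RT; d2-cAMP and anti-cAMP-cryptate added; 1hr RT; 665/615 nm read.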

The target in assay [11] is D(2) dopamine receptor (Homo sapiens) (UniProt P14416). Description: Dopamine D2 receptor (DRD2) small molecule agonists, cell-based qHTS assay (AID 1963594). Further: nearly all actives have a fitted effect of over 35% in size. Further: potency means the concentration at half of the fitted maximal effect. In a few lines:
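cAMP accumulation in DRD2-HEK293 cells measured by HTRF after 1 h detection; compounds added 10 min before NKH477 (200nM […]) forskolin-analogue stimulation, 30 min at room temperature, with Ro20-1724 present at 0.1 mM final.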

Assay [12] deals with Gonadotropin-releasing hormone receptor (Homo sapiens) (UniProt P30968). The experiment in a line: Human gonadotropin-releasing hormone receptor (GnRHR) small molecule agonists, calcium flux assay in GnRHR-HEK293 cells (AID 1920063). Further: nearly all actives have a fitted effect of over 35% in size. Further: potency means the concentration at half of the fitted maximal effect. The gist of the method:
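HEK293 cells stably expressing human GnRHR were plated 18 h at 37 °C, loaded with calcium dye 1 h at 37 °C, then given compound in agonist mode; fluorescence (Ex/Em 480/540) read kinetically for 3 min at 1 s intervals.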

A short description of assay [13]: p53 small molecule agonists, cell-based qHTS assay with human liver microsomes (AID 1963577).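 Further: p53 response element beta-lactamase reporter cells with liver microsomes plus NADPH.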 In a few lines:
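With metabolic activation: human liver microsomes (0.5 mg/mL final) plus NADPH (0.5 mg/mL final) added alongside compounds to p53RE-bla cells; 16 h 37 C exposure; beta-lactamase read by LiveBLAzer fluorescence.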

Assay [14] in a line: p53 small molecule agonists, cell-based qHTS assay: qHTS cell viability counter screen (AID 1963581). Further: nearly all actives have a fitted effect of over 45% in size. Further: potency means the concentration at half of the fitted maximal effect. The gist of the method: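 p53RE-bla HCT-116 cells were exposed to compounds for 16 h at 37 C; after the beta-lactamase FRET read in the same wells, CellTiter-Glo was added and luminescence (intracellular ATP) read after 30 min at room temperature.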
Assay [15] in a line: p53 small molecule agonists, cell-based qHTS assay (AID 1963582; active means well fitted activation curve with a large enough effect in the signal ratio in the repeat runs, not every such curve was filed as active; the % refers to the signal ratio). In a few lines: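 p53RE-bla beta-lactamase reporter cells rested 5 h at 37 C/5% CO2, then received compounds in DMSO by pin transfer and were incubated 16 h at 37 C. LiveBLAzer B/G FRET substrate was loaded for 2 h at room temperature before fluorescence reading.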
A short description of assay [16]: cAMP Responsive Elements (CRE) small molecule antagonists, cell-based qHTS assay (AID 1963591; active means well fitted inhibition curve with a large enough effect in the signal ratio in the repeat runs, not every such curve was filed as active; the % refers to the signal ratio). The gist of the method: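 CRE-bla HEK293T cells were plated 18 h at 37 °C/5% CO2, pinned with compound in DMSO, then stimulated with NKH477 at 0.25 uM final for 3 h. LiveBLAzer B/G FRET substrate was added and plates incubated 2 h at room temperature.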
Assay [17] deals with D(2) dopamine receptor (Homo sapiens) (UniProt P14416). Description: Dopamine D2 receptor (DRD2) small molecule antagonists, cell-based qHTS assay (AID 1963595; active means well fitted inhibition curve with a large enough effect in the signal ratio in the repeat runs, with a control signal flat; the % refers to the signal ratio; further: potency means the concentration at half of the fitted maximal effect). In a few lines: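 Stable D2 receptor HEK293 line, 24 h after seeding. Compound preincubated 10 min, then quinpirole (12 nM) with forskolin analogue NKH477 (200 nM), 30 min, room temperature. Detection by time-resolved FRET of cAMP.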

Assay [18] addresses 5-hydroxytryptamine receptor 2A (Homo sapiens) (UniProt P28223). Description: 5-hydroxytryptamine receptor 2A (HTR2A) small molecule antagonists, cell-based qHTS assay (AID 1963586). Further: nearly all actives have a fitted effect of over 45% in size. Further: potency means the concentration at half of the fitted maximal effect. The gist of the method: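 Antagonist-mode intracellular calcium assay: DOI (4 nM) added after 5 min compound pre-incubation at room temperature to dye-loaded HTR2A-CHO cells. Fluorescence followed for 3 min, sampled every second.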

Assay [19] can be described thus: p53 small molecule agonists, cell-based qHTS assay with rat liver microsomes (AID 1963578). The gist of the method: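 Metabolic activation by rat liver microsomes and NADPH, each 0.5 mg/mL final, added right after compounds to p53RE-bla reporter cells (4,000/well, plated 5 h earlier). 16 h at 37 C, then LiveBLAzer substrate for 2 h at room temperature in the dark; fluorescence read-out.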

The structures appear in SMILES notation. Unmarked numbers belong to inactive results. Results filed as inconclusive are left out. Active and inactive are the calls of the source. Unless noted, the call rests on the fitted dose curve.

Chain of Beta-2 adrenergic receptor (Homo sapiens) (P07550 whole entry, looked up): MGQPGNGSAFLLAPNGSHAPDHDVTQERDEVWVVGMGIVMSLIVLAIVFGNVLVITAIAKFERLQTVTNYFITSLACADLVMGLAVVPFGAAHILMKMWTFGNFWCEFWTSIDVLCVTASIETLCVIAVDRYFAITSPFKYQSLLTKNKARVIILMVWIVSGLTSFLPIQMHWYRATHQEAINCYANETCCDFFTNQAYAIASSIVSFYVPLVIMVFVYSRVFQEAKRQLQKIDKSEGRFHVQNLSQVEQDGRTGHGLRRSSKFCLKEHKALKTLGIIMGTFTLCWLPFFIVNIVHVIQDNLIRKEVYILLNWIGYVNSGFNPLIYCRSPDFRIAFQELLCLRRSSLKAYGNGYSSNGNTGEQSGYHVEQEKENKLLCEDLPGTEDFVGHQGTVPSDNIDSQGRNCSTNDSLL
Chain of D(2) dopamine receptor (Homo sapiens) (P14416 whole entry, looked up): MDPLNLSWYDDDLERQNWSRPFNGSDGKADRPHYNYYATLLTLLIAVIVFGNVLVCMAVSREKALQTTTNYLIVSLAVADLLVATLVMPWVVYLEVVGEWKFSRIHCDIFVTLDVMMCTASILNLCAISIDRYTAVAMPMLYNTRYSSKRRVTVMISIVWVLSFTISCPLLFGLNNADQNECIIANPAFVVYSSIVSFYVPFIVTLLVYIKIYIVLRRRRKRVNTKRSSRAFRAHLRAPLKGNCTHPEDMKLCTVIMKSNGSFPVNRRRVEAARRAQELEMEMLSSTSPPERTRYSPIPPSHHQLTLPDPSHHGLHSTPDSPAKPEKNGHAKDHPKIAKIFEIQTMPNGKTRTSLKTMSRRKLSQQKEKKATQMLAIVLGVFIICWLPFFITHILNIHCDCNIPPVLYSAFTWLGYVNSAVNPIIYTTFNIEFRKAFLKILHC
Chain of KiSS-1 receptor (Homo sapiens) (Q969F8 whole entry, looked up): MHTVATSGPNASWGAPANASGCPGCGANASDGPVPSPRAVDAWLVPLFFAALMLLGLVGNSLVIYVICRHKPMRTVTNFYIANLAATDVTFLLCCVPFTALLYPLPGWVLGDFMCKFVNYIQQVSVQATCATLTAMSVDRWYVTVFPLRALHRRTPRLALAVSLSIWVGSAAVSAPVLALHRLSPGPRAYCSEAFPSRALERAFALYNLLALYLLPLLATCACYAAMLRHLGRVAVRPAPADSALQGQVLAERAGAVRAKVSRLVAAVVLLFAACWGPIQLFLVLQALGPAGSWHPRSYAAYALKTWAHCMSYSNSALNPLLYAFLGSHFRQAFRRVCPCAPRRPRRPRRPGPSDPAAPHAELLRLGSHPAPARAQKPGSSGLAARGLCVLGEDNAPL
Chain of Muscarinic acetylcholine receptor M1 (Homo sapiens) (P11229 whole entry, looked up): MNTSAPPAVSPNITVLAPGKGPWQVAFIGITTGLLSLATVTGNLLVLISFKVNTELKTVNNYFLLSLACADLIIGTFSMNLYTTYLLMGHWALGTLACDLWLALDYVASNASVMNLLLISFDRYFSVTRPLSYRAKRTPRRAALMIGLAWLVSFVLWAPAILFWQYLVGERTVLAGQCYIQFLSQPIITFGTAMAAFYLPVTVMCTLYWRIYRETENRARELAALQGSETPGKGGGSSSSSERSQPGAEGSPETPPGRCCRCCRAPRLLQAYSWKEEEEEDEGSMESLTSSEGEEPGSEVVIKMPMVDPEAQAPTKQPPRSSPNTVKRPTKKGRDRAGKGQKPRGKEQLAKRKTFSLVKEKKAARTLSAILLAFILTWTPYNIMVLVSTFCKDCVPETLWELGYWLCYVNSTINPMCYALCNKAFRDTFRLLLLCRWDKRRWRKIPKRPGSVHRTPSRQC
Chain of Gonadotropin-releasing hormone receptor (Homo sapiens) (P30968 whole entry, looked up): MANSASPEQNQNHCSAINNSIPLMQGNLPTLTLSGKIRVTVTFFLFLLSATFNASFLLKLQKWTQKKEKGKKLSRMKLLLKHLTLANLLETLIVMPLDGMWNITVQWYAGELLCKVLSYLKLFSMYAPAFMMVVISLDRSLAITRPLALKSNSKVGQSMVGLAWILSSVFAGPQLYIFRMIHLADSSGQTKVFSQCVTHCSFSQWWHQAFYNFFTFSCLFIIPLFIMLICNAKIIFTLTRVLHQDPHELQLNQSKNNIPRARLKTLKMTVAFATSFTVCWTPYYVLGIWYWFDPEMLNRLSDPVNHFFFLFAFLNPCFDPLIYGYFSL
Chain of 5-hydroxytryptamine receptor 2A (Homo sapiens) (P28223 whole entry, looked up): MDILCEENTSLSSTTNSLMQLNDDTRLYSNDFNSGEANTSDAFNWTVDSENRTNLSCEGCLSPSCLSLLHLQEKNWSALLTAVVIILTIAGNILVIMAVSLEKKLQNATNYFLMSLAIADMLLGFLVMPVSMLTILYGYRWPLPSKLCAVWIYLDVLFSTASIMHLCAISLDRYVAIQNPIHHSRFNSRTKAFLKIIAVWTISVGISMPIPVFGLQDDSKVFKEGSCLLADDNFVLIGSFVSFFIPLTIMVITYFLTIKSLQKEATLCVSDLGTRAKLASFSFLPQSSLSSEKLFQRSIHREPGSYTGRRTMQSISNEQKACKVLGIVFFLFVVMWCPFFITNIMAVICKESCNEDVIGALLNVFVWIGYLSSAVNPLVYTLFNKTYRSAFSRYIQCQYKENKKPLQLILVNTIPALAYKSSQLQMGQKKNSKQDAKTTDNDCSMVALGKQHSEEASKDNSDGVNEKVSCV

In the case of `CC(=O)[O-].[Tl+]`, the Potency entry in assay [1], in assay [2], in [3], in [4], in assay [5] and in [6] was “inactive” in each case. Also, the Potency entry in assay [7], in [8], in assay [9], in assay [10] and in assay [11] was “inactive” in each case.
On to `CCC1(c2ccccc2)C(=O)NC(=O)NC1=O`, for which the Potency entry in assay [1], in assay [12], in assay [3], in assay [13], in assay [4] and in [5] was “inactive” throughout. The Potency result in [14], in [15], in [9], in [16], in assay [10] and in assay [11] was “inactive” each time. Further, the Potency entry in assay [17] is “inactive”.
`CN1C[C@@H](NS(=O)(=O)N(C)C)C[C@@H]2c3cccc4c3c(cn4C)C[C@H]21`: the Potency entry in [1], in assay [12], in assay [3], in [13], in [4] and in assay [5] was “inactive” throughout. For the same molecule, the Potency entry in assay [15], in assay [6], in assay [7], in assay [8], in assay [9] and in [10] was “inactive” throughout. The Potency in assay [18] is 0.13 µM (active); in [11], 3.76 µM (active); in assay [17] it was 1.19 µM (active).
As for `CC(=O)[O-].CC(=O)[O-].[Hg+2]`, the Potency in assay [1] was 3.06 µM (active); in assay [12] it was 38.9 µM (active); in assay [4] it was 3.63 µM (active); in assay [5] it was 16.2 µM (active); in assay [14], 7.25 µM (active); in assay [6] it was 49 µM (active). The Potency is 21.1 µM (active) in [7], 14.2 µM (active) in assay [11] and 5.45 µM (active) in assay [17]. Moreover, the Potency entry in assay [18] is “inactive”.
With `O=[N+]([O-])C(Br)Br`, the Potency entry in assay [1], in [2], in assay [3], in assay [13], in assay [19] and in [4] was “inactive” each time. Further, the Potency entry in [5], in assay [14], in assay [15], in assay [7], in [8] and in assay [9] was “inactive” each time. Further, the Potency entry in assay [16], in assay [10], in assay [11] and in assay [17] was “inactive” throughout. Further, the results for the Potency in assay [18] and in [6] were 37.6 µM (active) and 55 µM (active), respectively.
Turning to `CCCCN(N=O)C(=N)N[N+](=O)[O-]`, the Potency entry in assay [1], in assay [12], in [3], in assay [13], in [19] and in assay [5] was “inactive” in each case. The Potency result in assay [14], in [18], in [6], in assay [7], in assay [8] and in [16] was “inactive” in each case. For the same molecule, the Potency entry in [10], in assay [11] and in assay [17] was “inactive” throughout.
Regarding `CCCN(CCC)CCc1c[nH]c2ccccc12`, the Potency result in [1], in assay [12], in assay [3], in assay [13], in assay [19] and in [4] was “inactive” each time. In addition, the Potency result in [5], in assay [15], in assay [7], in [8], in [9] and in assay [16] was “inactive” in each case. Besides, the Potency result in [10] and in [17] was “inactive” each time. The figures for the Potency in [18], in [6] and in assay [11] were 0.0131 µM (active), 0.0043 µM (active) and 21.4 µM (active), respectively.
For the molecule `CCCOc1nn(C(=O)NS(=O)(=O)c2ccccc2C(=O)OC)c(=O)n1C`, the Potency entry in assay [1], in assay [2], in assay [3], in assay [19], in assay [4] and in [5] was “inactive” each time. For the same molecule, the Potency result in assay [14], in assay [15], in assay [18], in assay [6], in assay [7] and in assay [8] was “inactive” in each case. The Potency result in assay [9], in assay [16], in assay [10], in assay [11] and in assay [17] was “inactive” in each case.
